# Results taken from paper PMC5700166.
# Tests used:
# Assay in all cases: protein-binding microarray (PBM); PBM: ~300 nM protein, 6 mM HEPES pH 7.8, 80 mM KCl, 0.5 mM EDTA, 0.5 mM EGTA, 6% glycerol, 35 ng/ul poly-dIdC, 1% milk, 1 h, room temperature; Ap Aiptasia and Nv Nematostella (sea anemones) / Co Capsaspora / Aq Amphimedon (sponge) / Dm Drosophila / Hu human; RHD is the Rel homology domain; high values mean tight binding
# Details in all cases: dsDNA, one strand shown
# GST-Ap-NF-kB RHD = biological target: T1, GST-Ap-NF-kB RHD (Exaiptasia pallida (Aiptasia), UniProt A0A913YAJ5 2-422)
# T1 sequence: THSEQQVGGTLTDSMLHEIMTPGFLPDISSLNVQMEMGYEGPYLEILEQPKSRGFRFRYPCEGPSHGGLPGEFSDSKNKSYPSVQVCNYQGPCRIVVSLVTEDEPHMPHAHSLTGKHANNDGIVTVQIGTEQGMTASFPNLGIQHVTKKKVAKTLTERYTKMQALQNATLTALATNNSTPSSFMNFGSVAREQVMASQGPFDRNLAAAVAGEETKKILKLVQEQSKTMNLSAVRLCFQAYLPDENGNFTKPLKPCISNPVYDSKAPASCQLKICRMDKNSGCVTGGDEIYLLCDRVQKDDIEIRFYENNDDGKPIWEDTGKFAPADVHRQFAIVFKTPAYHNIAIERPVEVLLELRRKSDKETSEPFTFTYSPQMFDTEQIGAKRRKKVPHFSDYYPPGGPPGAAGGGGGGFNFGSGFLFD
# GST-Co-NF-kB = biological target: T2, GST-Co-NF-kB (Capsaspora owczarzaki, UniProt F1ARL5 200-546)
# T2 sequence: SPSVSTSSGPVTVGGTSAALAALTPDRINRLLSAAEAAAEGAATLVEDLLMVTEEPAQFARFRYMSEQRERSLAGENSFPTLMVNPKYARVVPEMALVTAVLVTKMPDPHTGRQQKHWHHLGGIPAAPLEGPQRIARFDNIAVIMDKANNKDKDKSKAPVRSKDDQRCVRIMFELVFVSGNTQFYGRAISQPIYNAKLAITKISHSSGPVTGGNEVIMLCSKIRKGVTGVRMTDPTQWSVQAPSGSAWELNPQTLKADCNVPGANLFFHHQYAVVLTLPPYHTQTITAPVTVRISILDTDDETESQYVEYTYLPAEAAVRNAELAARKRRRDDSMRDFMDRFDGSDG
# GST-Dm-Relish = biological target: T3, GST-Dm-Relish (Drosophila melanogaster, UniProt Q94527 99-473)
# T3 sequence: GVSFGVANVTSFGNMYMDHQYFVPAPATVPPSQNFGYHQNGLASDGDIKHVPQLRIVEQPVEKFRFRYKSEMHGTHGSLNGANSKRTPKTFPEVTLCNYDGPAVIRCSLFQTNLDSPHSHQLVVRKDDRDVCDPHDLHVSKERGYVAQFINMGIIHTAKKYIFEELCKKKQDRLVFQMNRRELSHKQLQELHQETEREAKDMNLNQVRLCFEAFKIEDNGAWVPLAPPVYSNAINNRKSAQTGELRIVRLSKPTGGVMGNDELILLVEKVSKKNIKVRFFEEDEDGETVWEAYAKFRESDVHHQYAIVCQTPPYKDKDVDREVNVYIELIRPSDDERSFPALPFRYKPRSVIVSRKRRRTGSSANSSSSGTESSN
# GST-Aq-NF-kB = biological target: T4, GST-Aq-NF-kB (Amphimedon queenslandica, UniProt A9Y5G7 2-389)
# T4 sequence: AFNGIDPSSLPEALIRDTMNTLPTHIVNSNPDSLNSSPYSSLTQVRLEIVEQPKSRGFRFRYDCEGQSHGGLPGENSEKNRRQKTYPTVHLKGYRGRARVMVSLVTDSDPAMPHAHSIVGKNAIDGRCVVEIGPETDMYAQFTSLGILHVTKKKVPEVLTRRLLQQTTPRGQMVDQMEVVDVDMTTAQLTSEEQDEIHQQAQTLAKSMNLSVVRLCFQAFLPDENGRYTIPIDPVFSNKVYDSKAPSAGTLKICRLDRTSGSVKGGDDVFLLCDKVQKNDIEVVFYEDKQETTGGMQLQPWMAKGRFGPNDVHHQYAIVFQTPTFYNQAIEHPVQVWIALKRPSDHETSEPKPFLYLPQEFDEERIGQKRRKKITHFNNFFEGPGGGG
# [1] = biological target: T5, GST-Nv-NF-kB (Ser allele) (Nematostella vectensis, UniProt A7UNT2 2-411)
# T5 sequence: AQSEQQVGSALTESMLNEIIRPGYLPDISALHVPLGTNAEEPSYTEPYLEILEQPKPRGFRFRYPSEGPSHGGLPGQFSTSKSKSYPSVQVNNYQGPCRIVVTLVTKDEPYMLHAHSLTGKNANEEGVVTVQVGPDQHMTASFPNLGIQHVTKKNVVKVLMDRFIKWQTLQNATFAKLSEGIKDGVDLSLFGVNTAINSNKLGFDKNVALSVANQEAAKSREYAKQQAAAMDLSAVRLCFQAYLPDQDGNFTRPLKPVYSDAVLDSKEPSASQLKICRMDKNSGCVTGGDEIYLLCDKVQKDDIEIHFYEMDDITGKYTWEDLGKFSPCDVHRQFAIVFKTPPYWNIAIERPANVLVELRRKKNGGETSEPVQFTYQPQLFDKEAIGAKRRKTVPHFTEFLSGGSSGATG
Sequence,binding signal (GST-Ap-NF-kB RHD),binding signal (GST-Co-NF-kB),binding signal (GST-Dm-Relish),binding signal (GST-Aq-NF-kB),binding signal [1]
CCGATTAACATCAGGTGTTCCCATGATGTTAATCGGGTCTTGATTCGCTTGACGCTGCTG,1.43 z-score,1.45 z-score,5.22 z-score,2.04 z-score,
CCGATTAACATCACTCCCCCCCCTGATGTTAATCGGGTCTTGATTCGCTTGACGCTGCTG,5.73 z-score,6.72 z-score,4.43 z-score,4.65 z-score,
CCGATTAACATCACGGGGGGGGCTGATGTTAATCGGGTCTTGATTCGCTTGACGCTGCTG,4.19 z-score,5.11 z-score,4.98 z-score,4.34 z-score,
CCGATTAACATCATGGGGGGGAATGATGTTAATCGGGTCTTGATTCGCTTGACGCTGCTG,6.87 z-score,8.77 z-score,4.72 z-score,5.36 z-score,
CCGATTAACATCACCCCCCCTGATGATGTTAATCGGGTCTTGATTCGCTTGACGCTGCTG,4.83 z-score,5.83 z-score,4.63 z-score,4.51 z-score,3.09 z-score
CCGATTAACATCATAAGGGGTGTTGATGTTAATCGGGTCTTGATTCGCTTGACGCTGCTG,2.3 z-score,1.09 z-score,,1.91 z-score,
CCGATTAACATCAGGCAACCCCATGATGTTAATCGGGTCTTGATTCGCTTGACGCTGCTG,1.67 z-score,1.23 z-score,2.62 z-score,1.4 z-score,
CCGATTAACATCAATTCCCCCCCTGATGTTAATCGGGTCTTGATTCGCTTGACGCTGCTG,8.18 z-score,8.87 z-score,6.09 z-score,6.45 z-score,7.32 z-score
CCGATTAACATCAGTACTTCCCATGATGTTAATCGGGTCTTGATTCGCTTGACGCTGCTG,1.53 z-score,1.42 z-score,9.09 z-score,2.53 z-score,
CCGATTAACATCAATACCCCCCCTGATGTTAATCGGGTCTTGATTCGCTTGACGCTGCTG,6.7 z-score,6.7 z-score,5.66 z-score,4.66 z-score,
CCGATTAACATCAACCCCCCCCGTGATGTTAATCGGGTCTTGATTCGCTTGACGCTGCTG,5.8 z-score,6.25 z-score,6.51 z-score,4.08 z-score,2.64 z-score
CCGATTAACATCAGGATATCCCATGATGTTAATCGGGTCTTGATTCGCTTGACGCTGCTG,2.32 z-score,1.41 z-score,3 z-score,2.24 z-score,
CCGATTAACATCACGGACACCCCTGATGTTAATCGGGTCTTGATTCGCTTGACGCTGCTG,1.65 z-score,1.34 z-score,1.95 z-score,2.16 z-score,
CCGATTAACATCATCCGCGGGAGTGATGTTAATCGGGTCTTGATTCGCTTGACGCTGCTG,1.05 z-score,1.38 z-score,,1.92 z-score,
CCGATTAACATCAAGGTGTTCCCTGATGTTAATCGGGTCTTGATTCGCTTGACGCTGCTG,1.65 z-score,2.38 z-score,4.31 z-score,2.49 z-score,
CCGATTAACATCACGGATATCCCTGATGTTAATCGGGTCTTGATTCGCTTGACGCTGCTG,1.57 z-score,1.15 z-score,2.04 z-score,2.76 z-score,
CCGATTAACATCAGGGGGGGAACTGATGTTAATCGGGTCTTGATTCGCTTGACGCTGCTG,6.55 z-score,8.33 z-score,5.17 z-score,4.84 z-score,
CCGATTAACATCAATCCCCCCCCTGATGTTAATCGGGTCTTGATTCGCTTGACGCTGCTG,7.49 z-score,7.2 z-score,6.09 z-score,5.2 z-score,
CCGATTAACATCAGGGGGGGGGATGATGTTAATCGGGTCTTGATTCGCTTGACGCTGCTG,6.37 z-score,7.03 z-score,5.78 z-score,5.02 z-score,
CCGATTAACATCACACCCCAACATGATGTTAATCGGGTCTTGATTCGCTTGACGCTGCTG,1.38 z-score,2.16 z-score,,1.02 z-score,
CCGATTAACATCATAGTGAGGGGTGATGTTAATCGGGTCTTGATTCGCTTGACGCTGCTG,2.05 z-score,1.74 z-score,,1.09 z-score,
CCGATTAACATCAAGGGGGGAAATGATGTTAATCGGGTCTTGATTCGCTTGACGCTGCTG,6.16 z-score,7.79 z-score,4.47 z-score,5.8 z-score,8.51 z-score
CCGATTAACATCAGGGGGGGATATGATGTTAATCGGGTCTTGATTCGCTTGACGCTGCTG,6.21 z-score,5.9 z-score,4.91 z-score,5.29 z-score,5.63 z-score
CCGATTAACATCAAGGGGGGAGGTGATGTTAATCGGGTCTTGATTCGCTTGACGCTGCTG,4.12 z-score,5.65 z-score,3.23 z-score,4.07 z-score,4.04 z-score
CCGATTAACATCACCGGAATTCCTGATGTTAATCGGGTCTTGATTCGCTTGACGCTGCTG,1.13 z-score,1.36 z-score,3.45 z-score,2.36 z-score,
CCGATTAACATCACGGGCACCCCTGATGTTAATCGGGTCTTGATTCGCTTGACGCTGCTG,1.72 z-score,1.34 z-score,2.01 z-score,2.04 z-score,
CCGATTAACATCAGTCCCCCCCATGATGTTAATCGGGTCTTGATTCGCTTGACGCTGCTG,5.83 z-score,6.28 z-score,4.23 z-score,4.7 z-score,3.57 z-score
CCGATTAACATCAGGGGGGGAAATGATGTTAATCGGGTCTTGATTCGCTTGACGCTGCTG,6.79 z-score,10.2 z-score,5.34 z-score,5.89 z-score,7.98 z-score
CCGATTAACATCAAGGGGGGGAGTGATGTTAATCGGGTCTTGATTCGCTTGACGCTGCTG,4.51 z-score,7.82 z-score,3.56 z-score,4.43 z-score,
